Reference: PubChem BioAssay (Tox21)
Records with an inconclusive call do not appear. Calls of active or inactive are those of the source. Unless noted, calls come from the whole dose curve.

Legend:
[1] = Nuclear factor erythroid 2-related factor 2/antioxidant responsive element (Nrf2/ARE) small molecule agonists: qHTS cell viability counter screen in human keratinocytes (AID 1919968; active = well fitted curve in the direction sought with a large enough effect in the repeat runs; an effect the other way counts as inactive or inconclusive; note: nearly all actives have a fitted effect of over 55% in size)
Procedure, shortened: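 In human HaCaT keratinocytes stably expressing an ARE-driven luciferase, compound exposure lasted 23 h at 37 C under 5% CO2. Viable cells are quantified with a protease-based fluorogenic reagent (CellTiter-Fluor) read 1 h after addition.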

[2] = Nuclear factor erythroid 2-related factor 2/antioxidant responsive element (Nrf2/ARE) small molecule agonists: luciferase reporter gene qHTS assay in human keratinocytes (AID 1919969); note: nearly all actives have a fitted effect of over 35% in size
[3] = molecular target: Gonadotropin-releasing hormone receptor (Homo sapiens) (UniProt P30968); experiment: Human gonadotropin-releasing hormone receptor (GnRHR) small molecule agonists, calcium flux assay in GnRHR-HEK293 cells (AID 1920063); note: nearly all actives have a fitted effect of over 35% in size
Gonadotropin-releasing hormone receptor (Homo sapiens), sequence (P30968 whole entry, looked up): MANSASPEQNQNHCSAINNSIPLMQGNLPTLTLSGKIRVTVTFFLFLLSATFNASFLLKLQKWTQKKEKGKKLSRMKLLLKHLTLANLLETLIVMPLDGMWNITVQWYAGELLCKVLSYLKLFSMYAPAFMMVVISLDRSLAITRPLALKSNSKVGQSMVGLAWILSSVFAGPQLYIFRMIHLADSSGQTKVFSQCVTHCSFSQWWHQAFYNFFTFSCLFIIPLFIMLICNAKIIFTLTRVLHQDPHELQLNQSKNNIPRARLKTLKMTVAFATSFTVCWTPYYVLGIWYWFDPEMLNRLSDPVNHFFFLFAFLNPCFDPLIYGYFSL
Procedure, shortened: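 Intracellular calcium rise is the read-out: engineered human GnRHR HEK293 cells, dye-loaded, are exposed to DMSO-dissolved compounds and fluorescence at Ex/Em 480/540 is tracked for 3 min.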

[4] = molecular target: KiSS-1 receptor (Homo sapiens) (UniProt Q969F8); experiment: Human kisspeptin (KISS1R) small molecule agonists, calcium flux assay in KISS1R-HEK293 cells (AID 1920064; active = well fitted curve in the direction sought with a large enough effect in the repeat runs; an effect the other way counts as inactive or inconclusive)
KiSS-1 receptor (Homo sapiens), sequence (Q969F8 whole entry, looked up): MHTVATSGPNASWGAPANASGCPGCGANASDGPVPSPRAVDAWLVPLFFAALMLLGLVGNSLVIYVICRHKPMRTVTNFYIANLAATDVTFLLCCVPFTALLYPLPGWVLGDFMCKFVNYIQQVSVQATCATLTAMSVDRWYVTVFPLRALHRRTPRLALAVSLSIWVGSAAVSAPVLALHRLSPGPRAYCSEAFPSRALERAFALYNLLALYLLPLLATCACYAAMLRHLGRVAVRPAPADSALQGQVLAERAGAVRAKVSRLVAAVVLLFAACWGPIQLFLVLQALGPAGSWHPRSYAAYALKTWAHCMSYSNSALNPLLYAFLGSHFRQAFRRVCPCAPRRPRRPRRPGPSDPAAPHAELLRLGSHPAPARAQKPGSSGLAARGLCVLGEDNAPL
Procedure, shortened: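 Concentration-response testing used 15 concentrations in triplicate on human KISS1R-expressing HEK293 cells. Calcium-dependent fluorescence (Ex/Em 480/540) was followed kinetically for 3 min after compound transfer.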

[5] = G protein-coupled receptor (GPCR) small molecule agonists, calcium flux assay: HEK293 wild type cell line counter screen (AID 1920065)
Procedure, shortened: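 Fluorescence intensity signals activation. After overnight (18 h) culture and a 1 h calcium dye load at 37 C, compounds are added by pin tool and the plate read at 480/540 nm for 3 min in 1 s steps.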

[6] = p53 small molecule agonists, cell-based qHTS assay with human liver microsomes: qHTS cell viability counter screen (AID 1963579); note: nearly all actives have a fitted effect of over 45% in size
Procedure, shortened: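 Seed p53RE-bla cells at 4,000 per well; incubate 5 h at 37 C; add compound, human liver microsomes and NADPH; incubate 16 h at 37 C; add CellTiter-Glo; after 30 min at room temperature, read luminescence.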

[7] = p53 small molecule agonists, cell-based qHTS assay with rat liver microsomes: qHTS cell viability counter screen (AID 1963580); note: nearly all actives have a fitted effect of over 45% in size
Procedure, shortened: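 Counter screen for cytotoxicity under metabolic activation: rat liver microsomes and NADPH, 0.5 mg/mL final each, added with compounds to p53RE-bla HCT-116 cells; 16 h at 37 C, then ATP luminescence read.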

[8] = p53 small molecule agonists, cell-based qHTS assay: qHTS cell viability counter screen (AID 1963581); note: nearly all actives have a fitted effect of over 45% in size; note: potency is the fitted concentration of half-maximal effect
Procedure, shortened: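 Luminescence from CellTiter-Glo, reflecting ATP content, serves as the cytotoxicity measure; it is taken after the 2 h reporter substrate step in HCT-116 p53RE-bla cells dosed for 16 h at 37 C.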

[9] = molecular target: 5-hydroxytryptamine receptor 2A (Homo sapiens) (UniProt P28223); experiment: 5-hydroxytryptamine receptor 2A (HTR2A) small molecule antagonists, cell-based qHTS assay (AID 1963586); note: nearly all actives have a fitted effect of over 45% in size
5-hydroxytryptamine receptor 2A (Homo sapiens), sequence (P28223 whole entry, looked up): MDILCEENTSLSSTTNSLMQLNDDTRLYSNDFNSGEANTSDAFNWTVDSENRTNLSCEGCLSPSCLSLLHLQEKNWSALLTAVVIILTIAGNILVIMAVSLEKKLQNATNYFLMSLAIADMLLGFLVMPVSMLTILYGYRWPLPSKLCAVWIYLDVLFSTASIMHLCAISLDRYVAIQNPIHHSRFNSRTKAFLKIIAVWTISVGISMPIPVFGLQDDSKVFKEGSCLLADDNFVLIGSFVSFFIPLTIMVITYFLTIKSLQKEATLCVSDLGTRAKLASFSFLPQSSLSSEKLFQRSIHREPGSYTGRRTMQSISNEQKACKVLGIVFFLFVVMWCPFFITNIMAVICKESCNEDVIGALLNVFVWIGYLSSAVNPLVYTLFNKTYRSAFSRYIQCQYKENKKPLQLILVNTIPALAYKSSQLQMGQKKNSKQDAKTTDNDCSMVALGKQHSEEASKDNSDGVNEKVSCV
Procedure, shortened: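 CHO cells stably expressing human HTR2A were plated for 18 h at 37 C, then loaded with calcium dye for 1 h. Compounds were preincubated 5 min at room temperature before DOI (4 nM solution) was added. Kinetic fluorescence was read for 3 min.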

[10] = molecular target: 5-hydroxytryptamine receptor 2A (Homo sapiens) (UniProt P28223); experiment: 5-hydroxytryptamine receptor 2A (HTR2A) small molecule agonists, cell-based qHTS assay (AID 1963587); note: nearly all actives have a fitted effect of over 30% in size
Procedure, shortened: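 HTR2A-CHO cells, plated 18 h at 37 C/5% CO2, dye-loaded 1 h at 37 C; compounds in DMSO added by pin tool (agonist mode). Intracellular calcium flux read as kinetic fluorescence on FDSS over 2 min at 1 s intervals.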

[11] = molecular target: Muscarinic acetylcholine receptor M1 (Homo sapiens) (UniProt P11229); experiment: Cholinergic receptor muscarinic 1 (CHRM1) small molecule antagonists, cell-based qHTS assay (AID 1963588); note: nearly all actives have a fitted effect of over 40% in size; note: potency is the fitted concentration of half-maximal effect
Muscarinic acetylcholine receptor M1 (Homo sapiens), sequence (P11229 whole entry, looked up): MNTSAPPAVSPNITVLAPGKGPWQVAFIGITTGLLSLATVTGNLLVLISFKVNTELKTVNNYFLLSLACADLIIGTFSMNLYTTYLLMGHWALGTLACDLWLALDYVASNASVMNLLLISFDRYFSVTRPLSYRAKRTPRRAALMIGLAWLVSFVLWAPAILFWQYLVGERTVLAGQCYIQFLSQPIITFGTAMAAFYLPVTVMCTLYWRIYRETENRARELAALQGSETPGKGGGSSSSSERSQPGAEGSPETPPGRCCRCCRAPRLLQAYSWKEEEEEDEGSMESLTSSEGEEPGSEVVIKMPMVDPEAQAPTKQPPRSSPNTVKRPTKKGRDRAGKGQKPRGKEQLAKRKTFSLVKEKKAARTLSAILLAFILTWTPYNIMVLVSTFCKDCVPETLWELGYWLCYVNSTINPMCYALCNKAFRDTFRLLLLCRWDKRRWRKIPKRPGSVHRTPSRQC
Procedure, shortened: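 Compounds were tested at 15 concentrations in three independent runs. Dye-loaded CHRM1-CHO cells were exposed 5 min at room temperature before stimulation by acetylcholine added at 50nM. Intracellular calcium was read kinetically on FDSS for 3 min.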

[12] = molecular target: Muscarinic acetylcholine receptor M1 (Homo sapiens) (UniProt P11229); experiment: Cholinergic receptor muscarinic 1 (CHRM1) small molecule agonists, cell-based qHTS assay (AID 1963589); note: nearly all actives have a fitted effect of over 35% in size
Procedure, shortened: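 Fluorescent calcium dye reports M1 activation in stably transfected CHO cells. Compounds, 15 concentrations, added after 1 h dye loading at 37 C; kinetic reading at 1 sec intervals.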

[13] = cAMP Responsive Elements (CRE) small molecule agonists, cell-based qHTS assay (AID 1963590)
Procedure, shortened: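 Compound exposure lasted 3 h at 37 C/5% CO2 in CRE-bla HEK 293T cells grown in assay medium with 10% dialyzed FBS and 25 mM HEPES. Reporter signal came from LiveBLAzer B/G FRET substrate, 2 h, room temperature.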

[14] = cAMP Responsive Elements (CRE) small molecule antagonists, cell-based qHTS assay (AID 1963591; active = well fitted inhibition curve with a large enough effect in the signal ratio in the repeat runs, not every such curve was filed as active; the % refers to the signal ratio)
Procedure, shortened: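 Stimulation used NKH477 at a final 0.25 uM for 3 h in compound-treated CRE-bla HEK293T cells, seeded 18 h beforehand. Reporter activity was measured with LiveBLAzer B/G FRET substrate after 2 h at room temperature.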

[15] = molecular target: Beta-2 adrenergic receptor (Homo sapiens) (UniProt P07550); experiment: Adrenergic beta2 receptor (ADRB2) small molecule antagonists, cell-based qHTS assay (AID 1963592); note: series mostly up to about 92 µM; nearly all actives have a fitted effect of over 50% in size
Beta-2 adrenergic receptor (Homo sapiens), sequence (P07550 whole entry, looked up): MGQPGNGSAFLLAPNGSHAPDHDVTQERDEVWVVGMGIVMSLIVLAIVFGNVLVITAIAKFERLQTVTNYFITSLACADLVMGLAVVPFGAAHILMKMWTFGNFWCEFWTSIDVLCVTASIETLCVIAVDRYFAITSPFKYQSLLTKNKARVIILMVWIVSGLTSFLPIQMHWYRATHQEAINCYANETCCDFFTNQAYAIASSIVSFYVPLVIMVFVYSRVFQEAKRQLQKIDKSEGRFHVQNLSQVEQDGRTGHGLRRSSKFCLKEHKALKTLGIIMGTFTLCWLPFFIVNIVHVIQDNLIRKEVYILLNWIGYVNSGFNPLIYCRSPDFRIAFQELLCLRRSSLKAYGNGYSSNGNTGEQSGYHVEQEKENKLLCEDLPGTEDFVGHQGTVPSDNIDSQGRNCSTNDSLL
Procedure, shortened: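 Assay format: CHO-ADRB2 cells, 18-20hr seeding at 37C/5% CO2, then compound plus 1nM isoproterenol agonist mix for 0.5hr RT. Homogeneous time-resolved fluorescence cAMP detection after 1hr, expressed as 665/615 nm ratio.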

[16] = molecular target: D(2) dopamine receptor (Homo sapiens) (UniProt P14416); experiment: Dopamine D2 receptor (DRD2) small molecule agonists, cell-based qHTS assay (AID 1963594); note: nearly all actives have a fitted effect of over 35% in size
D(2) dopamine receptor (Homo sapiens), sequence (P14416 whole entry, looked up): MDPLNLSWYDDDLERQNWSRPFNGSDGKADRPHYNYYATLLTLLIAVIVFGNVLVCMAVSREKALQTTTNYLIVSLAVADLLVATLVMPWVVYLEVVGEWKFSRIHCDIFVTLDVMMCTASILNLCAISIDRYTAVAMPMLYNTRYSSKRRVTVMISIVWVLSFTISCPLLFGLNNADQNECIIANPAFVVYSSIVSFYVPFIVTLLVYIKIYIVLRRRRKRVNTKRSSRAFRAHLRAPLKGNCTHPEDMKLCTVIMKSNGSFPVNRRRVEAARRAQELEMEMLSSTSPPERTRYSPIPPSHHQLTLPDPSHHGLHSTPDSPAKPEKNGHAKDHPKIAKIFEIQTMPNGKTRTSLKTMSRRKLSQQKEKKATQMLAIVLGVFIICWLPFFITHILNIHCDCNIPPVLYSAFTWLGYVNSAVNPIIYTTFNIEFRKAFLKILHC
Procedure, shortened: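 HEK293 cells stably expressing DRD2 were cultured 24 h at 37 C, then given Ro20-1724 (0.1 mM final) and compounds for 10 min at room temperature. NKH477 (200nM) was then added for 30 min. cAMP was read by HTRF.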

[17] = molecular target: D(2) dopamine receptor (Homo sapiens) (UniProt P14416); experiment: Dopamine D2 receptor (DRD2) small molecule antagonists, cell-based qHTS assay (AID 1963595; active = well fitted inhibition curve with a large enough effect in the signal ratio in the repeat runs, with a control signal flat; the % refers to the signal ratio)
Procedure, shortened: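 Antagonist mode in DRD2-HEK293 cells: after compound addition with 0.1 mM Ro20-1724, cells received quinpirole (12 nM) and NKH477 (200 nM) for 30 min at room temperature; HTRF cAMP read after 1 h detection.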

[18] = molecular target: Beta-2 adrenergic receptor (Homo sapiens) (UniProt P07550); experiment: Adrenergic beta2 receptor (ADRB2) small molecule agonists, cell-based qHTS assay (AID 1963593);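 note: CHO cells stably overexpressing human ADRB2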
Procedure, shortened: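 CHO cells stably over-expressing ADRB2 were plated overnight at 37C, then dosed with compounds plus a stimulation mix containing 100uM IBMX and 25uM Ro-20-1724 for 0.5hr at room temperature. cAMP was measured by HTRF competition, 1hr.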

Measured: Potency

COc1ccc(COC=O)cc1
not listed: [18]
inactive: all other assays above

SCCOCCOCCS
not listed: [18]
inactive: all other assays above

Cc1ccc(C#N)cc1
not listed: [18]
inactive: all other assays above

COCCCOCCCOC
not listed: [16]
inactive: all other assays above

CC1=C(O)C(=O)CO1
not listed: [18]
inactive: all other assays above

NCCCC(N)(C(=O)O)C(F)F (centres undefined)
active: [11] 163 nM
inactive: all other assays above

Nc1cc(Cl)cc(S(=O)(=O)O)c1O
not listed: [17] | [18]
inactive: all other assays above

FB(F)F
inactive: all assays above

CC(C)C(=O)OCCc1ccccc1
inactive: all assays above

CC(=O)c1ccc(C)cc1
not listed: [18]
inactive: all other assays above

O=C(Nc1ccccc1)OCC(CN1CCCCC1)OC(=O)Nc1ccccc1 (centres undefined)
active: [8] 12.6 µM
not listed: [18]
inactive: all other assays above

COc1cc(OC)c2ccc(=O)oc2c1
not listed: [18]
inactive: all other assays above

CC(C)CCC(=O)CCC(C)C
not listed: [18]
inactive: all other assays above

O=C1CC[C@@H](C(=O)O)N1
inactive: all assays above

CCc1ccccc1
inactive: all assays above
